In the library only some 7.3% were active in any assay of this set; here they are far more common.
VACV Venus inh – vaccinia inhibition (Venus reporter). AID 720580. hit rate 0.46% among 330,000. Vaccinia virus Venus reporter expression, fluorescence. Potency, µM (top dose mostly 36.5 µM), inactives show top-dose activity change, negative = inhibition, hits mostly inhibitors; calls by dose curve; tested in A549 cells; also: potency is read from the fitted curve at half-maximal effect; nearly all actives have a fitted effect of over 30% in size
HCV inhibitor – HCV inhibition | Huh7.5.1 HCVcc-Cre infection, luciferase reporter, 44 h | hit rate 3.4% among 340,000 | AID 651820 | Potency, µM (doses to about 41.8 µM), for inactives: at the highest dose activity change, negative = inhibition, actives largely listed as inhibitors; active = well fitted inhibition curve with a large enough effect; inconclusive = small, poorly fitted or top-dose-only effect, or another doubt; inactive = no such curve, though single readings can be large or run the other way; also: potency is read from the fitted curve at half-maximal effect
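Cells seeded at 1,000/well and cultured 4 h, then compounds added followed by HCVcc-Cre virus (~0.5 moi). After 44 h further culture, luciferase substrate was added, plates held 15 min at room temperature, and luminescence read for 15 sec.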
FMDV inh – blocks foot and mouth disease virus | FMDV antiviral cell-based qHTS | Potency, µM (top dose mostly 57.9 µM), for the others: at the highest dose activity change, negative = inhibition, actives largely listed as inhibitors | hit rate 1.2% among 410,000 | AID 1159524; calls by dose curve; tested in HEK293T cells; also: read-out not given here; potency is read from the fitted curve at half-maximal effect; nearly all actives have a fitted effect of over 45% in size
HCMV antiviral – blocks human cytomegalovirus replication. HFF cells, HCMV-luciferase reporter, 72 h; stronger effect = lower value. activity change, negative = inhibition, % at 57.5 µM. hit rate 4.5% among 410,000. AID 1259415; in the data active = activity change below about -60%; inconclusive = no clear call, values can overlap the other calls; inactive = above about -39%
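Screen run at 2 compound doses on HFFs infected with reporter HCMV, MOI 1 PFU/cell. Luciferase activity from cell lysates at 72 h post infection gave inhibition relative to buffer-only and Salinomycin wells.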
Vaccinia mCherry – inhibitors of vaccinia virus infection (mCherry reporter signal). Vaccinia virus mCherry reporter infection, fluorescence. Potency, µM (series often up to 36.5 µM), inactives show at the top dose activity change, negative = inhibition, most hits filed as inhibitors. hit rate 0.63% among 310,000; calls by dose curve; tested in A549 cells; also: potency is read from the fitted curve at half-maximal effect; nearly all actives have a fitted effect of over 35% in size
Active calls of the source: *; i = inactive; u = inconclusive; x = no result shown; ! = not active in a repeat; [ ] = remark or other dose. % is scaled to controls: 0 for no effect and ±100 for the full control effect.

SMILES	VACV Venus inh	HCV inhibitor	FMDV inh	HCMV antiviral	Vaccinia mCherry
Cc1c(C)n(Cc2ccccc2)c2ncnc(N)c12	x	10µM*	0%	-60*	x
Oc1c(C(c2ccccn2)N2CCC(Cc3ccccc3)CC2)cc(Cl)c2cccnc12 (configuration not stated)	u	18µM*	22µM*	-90*	u
Cc1cc(/C=C2\Sc3ccccc3N2C)cc(C)[n+]1CC1CCCO1 (configuration not stated)	u	2.5µM*	u	-100*	8.9µM*
COc1ccc(-c2cc(=O)oc3c(C)c(OC(C)C(=O)Nc4ccc(CN5CCOCC5)cc4)ccc23)cc1 (configuration not stated)	x	13µM*	1%	u	x
CCOc1ccc(NC2OCC(O)C(O)C2O)c([N+](=O)[O-])c1 (configuration not stated)	x	10%	-7%	7	x
C=C1C2CC[C@]3(CCC4[C@@]5(C)CCC[C@@]4(CN(CCO)C5)[C@@H]3C2)[C@@H]1O (some centres not stated)	x	x	-14%	x	x
Cc1ccc(NC(=O)CCc2c[nH]c3ccccc23)nc1	-22%	u	4%	-74*	-14%
COc1ccc(Cl)cc1C(=O)OCC(=O)NC1CCCC(C)C1C (configuration not stated)	-5%	12%	u	-13	-12%
COc1ccc(NC(=O)c2oc3ccccc3c2NC(=O)Cc2coc3ccc(C)cc23)cc1	-13%	x	9%	40	-6%
CCCNC(=O)c1cc(Cl)c(NC(=O)C2=CSCCO2)cc1OC	x	u	9%	27	x
CCCCOc1ccc(C(=O)OC2CC(C)N(C)CC2C)cc1 (configuration not stated)	-17%	4.5µM*	6%	2	-23%
CCOc1ccc(S(=O)(=O)Nc2cnc3ccccc3c2)cc1	-5%	1.8µM*	-9%	-79*	u
CCCOc1ccc(-c2nc3c(c(=O)[nH]c(=O)n3Cc3ccccc3)n2CCO)cc1OCC	-15%	u	-16%	55	i
CC(C)CN1CC2(CCN(C(=O)c3csnn3)CC2)C1	x	x	-1%	x	x
CC(=O)Nc1ccc(C)cc1NC(C)=O	u	0%	-5%	-2	i
Cc1nn(C)c(Oc2ccc(Cl)cc2)c1C(=O)Nc1ccc(F)cc1F	x	10µM*	0%	-60*	x
O=C(COC(=O)c1cc(=O)[nH]c2ccccc12)Nc1nc(-c2ccc(F)cc2)cs1	-12%	-26%	-27%	-6	-12%
C/C(=N\O)c1sc(-c2ccccc2)nc1C	-11%	10%	62%	103	0%
CCOC(=O)C1=C[C@@H](C(C)(C)C)N(S(=O)(=O)c2ccc(C)cc2)[C@H]1c1cccc(Cl)c1	0%	x	-52%	-88*	13%
CC(NC(=O)c1cc(F)ccc1F)c1nnc2n1CCN(Cc1ccccc1O)CC2 (configuration not stated)	0%	x	1%	x	-2%
COC(=O)c1c(-c2ccc(OC)c(OC)c2)csc1N	3%	19%	-19%	19	-2%
NCCCC[C@H](NC(=O)[C@H](Cc1ccccc1)NC(=O)[C@H](CCCN=C(N)N)NC(=O)[C@@H](N)Cc1ccc(O)cc1)C(N)=O	-14%[3.33 µM]	x	-4%[6.7 µM]	x	0%[3.33 µM]
N=c1n(CCO)c2ccccc2n1Cc1ccccc1	u	16%	-33%	u	x
Cc1ccc(OCC(O)Cn2c(=N)n(CCN3CCCCC3)c3ccccc32)cc1 (configuration not stated)	-26%	2.5µM*	u	-82*!	-27%
CC12CCC3C(CCC4(O)CC(O)CCC34C=NO)C1(O)CCC2C1=COC(=O)C1 (configuration not stated)	0.4µM*	2µM*	u	-98*	32µM*
SMILES	VACV Venus inh	HCV inhibitor	FMDV inh	HCMV antiviral	Vaccinia mCherry
N#CC1(NC(=O)CSc2nnc(Nc3ccccc3F)s2)CCCC1	-7%	5%	28%	48	-10%
O=C(Cn1c(SCC(=O)Nc2ccc(F)cc2)nc2ccccc21)NCc1ccccc1Cl	-25%	x	-15%	u	u
O=C(CCc1nc(-c2ccc(Cl)cc2)no1)NC1CCCC1	x	6%	-1%	13	x
O=C(CSc1nnc(SCc2ccc(Cl)cc2)s1)N/N=C/c1c[nH]c2ccccc12	11µM*	u	u	-7	u
CCOC(=O)c1c(C)n(-c2ccccc2)c2ccc(OC(=O)c3ccccc3NC(=O)C(C)(C)C)cc12	-18%	x	u	-94*	-15%
CN1C(=O)c2ccccc2Sc2ccc(NC(=O)COc3ccccc3)cc21	-24%	x	-23%	-63*	-10%
CCOc1ccc2nc(NC(=O)CSC3=NCCS3)sc2c1	u	8.9µM*	-26%	-34	x
CCC(C(=O)NC1CCCCCC1)n1nc(C)n2c(cc3occc32)c1=O (configuration not stated)	x	-19%	11%	0	x
CC(C)/C=C/C(=O)N1CCC(N2CCC(C(=O)NCC3CCCO3)CC2)CC1 (configuration not stated)	1%	x	-12%	8	i
CN(C)c1cc[n+](CC(=O)c2ccc(-c3ccccc3)cc2)cc1	x	u	u	-95*	x
CC(C)Oc1ccc(C(=O)OCC(=O)NC2CCCCCC2)cc1	x	11µM*	u	0	x
COc1ccc(CCNc2nc(C)nc3c2oc2ccccc23)cc1OC	u	u	18µM*	-67*	x
N#Cc1c(C(F)(F)F)cc(=O)n2c1[nH]c1ccccc12	u	u	-6%	-96*	10µM*
O=S(=O)(c1ccc(F)cc1)c1snnc1-c1ccccc1	-21%	-22%	u	-88*	u
CC(C)CN1CCCC2(CCN(S(=O)(=O)c3ccccc3)CC2)C1	x	x	30%	x	x
COc1ccc(OC)c2nc3c(C(=O)NCCN(C)C)cccc3nc12	u	u	-26%	-96*	u
Cc1c(Cl)cccc1NC(=S)NC1CCN(Cc2ccccc2)CC1	-29%	u	0%	-91*	u
COc1ccccc1CCn1cnc(-c2ccc(Br)cc2)c1C(C)C	u	x	u	u	-10%
O=c1c2cnn(-c3ccccc3)c2nc(-c2ccco2)n1-c1ccccc1	x	13µM*	14µM*	-71*	x
COc1ccc([C@H]2CC(=O)C=C(c3ccc(Oc4ccccc4)cc3)C2)cc1OC	u	5.6µM*	u	-64*	u
Cc1ccccc1OCC(=O)Nc1ccc(S(=O)(=O)N2CCCC2)cc1	-2%	u	-20%	u	-20%
CCc1ccc(NC(=O)C(=O)NCC(c2cccnc2)N2CCc3ccccc3C2)cc1 (configuration not stated)	-29%	x	10µM*	-28	-24%

High-throughput results (PubChem BioAssay)
